# The list is not random: actives were taken first. Their share in the collection is about 5.2%.
# VDR inh: Inhibitors of the vitamin D receptor (VDR): qHTS; VDR-SRC2-3 peptide fluorescence polarization, 2 h; Vitamin D3 receptor (Homo sapiens), P11473; Potency, µM, most hits filed as inhibitors; 400,000 compounds, 0.93% hits; AID 504847, 2011
#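 Signal is fluorescence polarization, reporting how far test compounds block the interaction of VDR with the SRC2-3 coregulator peptide after a 2 h room-temperature incubation.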
# mIDH1 inhibitor: qHTS for Inhibitors of mutant isocitrate dehydrogenase 1 (IDH1): qHTS; Isocitrate dehydrogenase [NADP] cytoplasmic (Homo sapiens), O75874; IDH1-R132H enzyme, NADPH consumption, diaphorase/resazurin fluorescence; Potency, µM (doses to about 76.6 µM), hits mostly inhibitors; 390,000 compounds, 0.093% hits; AID 602179, 2012; further: nearly all actives have a fitted effect of over 65% in size
#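 IDH1-R132H (0.5 ug/mL) preincubated 30 min with compound, then NADPH (0.016 mM) and alpha-KG (2 mM) added; 80 min at RT, pH 7.5. Remaining NADPH coupled via diaphorase/resazurin to fluorescence (540/590 nm); concentration-response curves normalized to no-enzyme control.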
# TrxR1 substrate: qHTS Assay for Substrates of Mammalian Selenoprotein Thioredoxin Reductase 1 (TrxR1): qHTS; Thioredoxin reductase 1, cytoplasmic (Rattus norvegicus), O89049; purified TrxR1 substrate turnover, NADPH consumption readout; Potency, µM (series often up to 114 µM); 390,000 compounds, 0.01% hits; AID 588456, 2011; further: nearly all actives have a fitted effect of over 50% in size
#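 Rat TrxR1, dispensed at 90 nM, was prereduced with 400 uM NADPH (final) for 5 min at ~22 deg C, then incubated with compound 15 min before 400 uM selenite. A first-read NADPH fluorescence drop versus no-compound background flagged substrates.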
# TrxR1 inh: qHTS Assay for Inhibitors of Mammalian Selenoprotein Thioredoxin Reductase 1 (TrxR1): qHTS | 390,000 compounds, 1% hits | AID 588453, 2011 | Potency, µM (highest dose often 114 µM), actives largely listed as inhibitors | recombinant rTrxR1, NADPH fluorescence consumption, selenite substrate; further: nearly all actives have a fitted effect of over 65% in size
#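 Rat TrxR1 (90 nM in the dispensed reagent) was pre-reduced with 400 uM NADPH for 5 min at room temperature, then incubated with compound for 15 min. After 400 uM selenite was added, NADPH fluorescence (Ex 340/Em 450 nm) was followed for 8 min.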
# Sfp inh: qHTS Assay for Inhibitors of Bacillus subtilis Sfp phosphopantetheinyl transferase (PPTase); 4'-phosphopantetheinyl transferase ffp (Bacillus subtilis), Q9F4F7; Biochemical Sfp PPTase activity, qHTS; Potency, µM, hits mostly inhibitors; 310,000 compounds, 3.5% hits;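 further: the enzyme is Sfp with the accession as filed and its product quenches rhodamine fluorescence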
#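 Sfp 15 nM + cpd, 15 min RT; start w/ rhodamine-CoA 5 uM, BHQ-2-YbbR 12.5 uM (final); 50 mM Hepes pH 7.6, 10 mM MgCl2, 0.01% NP-40, 0.01% BSA; read 525/598 nm at 0 and 30 min.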
# PLK1 PBD inh: qHTS for Inhibitors of PLK1-PDB (polo-like kinase 1 - polo-box domain): Primary Screen; Plk1 PBD binding of FITC phosphopeptide, fluorescence polarization; Potency, µM, usual class: inhibitors; 360,000 compounds, 2.8% hits; AID 720504, 2013; further: series mostly up to about 57 µM; nearly all actives have a fitted effect of over 65% in size
# Target sequence (P53350 whole entry, looked up, the tested form may be a part): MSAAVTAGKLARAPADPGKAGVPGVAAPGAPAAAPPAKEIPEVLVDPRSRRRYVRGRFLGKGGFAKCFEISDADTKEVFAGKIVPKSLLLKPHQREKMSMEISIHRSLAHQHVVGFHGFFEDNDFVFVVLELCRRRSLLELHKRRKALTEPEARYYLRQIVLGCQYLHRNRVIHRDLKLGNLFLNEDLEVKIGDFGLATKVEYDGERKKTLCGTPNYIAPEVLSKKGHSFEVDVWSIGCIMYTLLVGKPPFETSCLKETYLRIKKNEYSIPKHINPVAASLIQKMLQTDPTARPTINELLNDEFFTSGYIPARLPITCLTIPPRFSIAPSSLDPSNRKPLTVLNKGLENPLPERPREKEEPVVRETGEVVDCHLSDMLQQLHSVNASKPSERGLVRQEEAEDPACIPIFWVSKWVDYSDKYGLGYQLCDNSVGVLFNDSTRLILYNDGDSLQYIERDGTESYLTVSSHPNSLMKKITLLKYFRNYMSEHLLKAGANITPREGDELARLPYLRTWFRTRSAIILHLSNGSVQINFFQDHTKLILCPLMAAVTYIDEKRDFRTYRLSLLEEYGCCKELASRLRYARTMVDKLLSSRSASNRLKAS
# Numbers stand for hits; n = inactive; u = inconclusive; x = no result shown; ! = not active in a repeat; [ ] = dose if it differs, or a comment. The call rests on the fitted dose curve; in most records, active means well fitted curve in the direction sought with a large enough effect; inconclusive means small, poorly fitted or top-dose-only effect, or another doubt; inactive means no such curve, though single readings can be large; an effect the other way counts as inactive or inconclusive.
SMILES,VDR inh,mIDH1 inhibitor,TrxR1 substrate,TrxR1 inh,Sfp inh,PLK1 PBD inh
Cc1cc(NN)nc(NS(=O)(=O)c2ccccc2)n1,n,n,n,n,56µM,n
COc1ccc2cc[nH]c2c1,u,n,n,n,n,21µM
CC1=NN(C(=O)c2c(Br)cnn2C)C(O)(C(F)(F)F)C1 (configuration not stated),n,n,n,n,n,10.6µM
C/C=C/C1=CC(=O)C[C@H](c2ccc3c(c2)OCO3)C1,u,n,n,n,x,n
O=C1Nc2ccccc2SC1c1ccccc1 (configuration not stated),u,n,n,n,n,n
CSc1nnc(Cn2c(=O)sc3ccccc32)n1CCc1ccccc1,n,n,n,n,n,21.2µM
O=C(CSc1n[nH]c(=O)[nH]c1=O)N1CCCCCC1,u,n,n,n,n,26.7µM
Cc1ccc(S(=O)(=O)N/N=C/c2ccc(O)c(O)c2)cc1[N+](=O)[O-],n,n,n,11.2µM,u,n
c1ccc(C2Nc3cccc4cccc(c34)N2)cc1,n,n,n,u,28.2µM,26.7µM
CN(C)/C=C1/C=C(c2ccccc2)OC1=O,u,n,n,22µM,40µM,n
CCN(CC)N=Nc1[nH]nc2nc(C)cc(C)c12,n,n,n,n,n,8.4µM
CCCOc1ccc(-c2nc3ccc(Br)cc3c(=O)o2)cc1,n,n,n,n,x,x
COc1ccc(OC)c2cc3ccccc3cc12,u,n,n,u,x,2.67µM
CC1(C(=O)Nc2ccc3c(c2)OCCO3)CCN1C(=O)C1(c2ccc(Cl)cc2)CC1 (configuration not stated),x,x,x,x,x,n
O=C(Nc1cc(C(F)(F)F)ccc1N1CCOCC1)c1ccccc1,n,n,n,n,n,n
Cc1ccc(N=N/C(=C\O)C(=O)c2ccc(Cl)cc2)cc1,n,n,n,n,n,24µM
O=C(O)CN1C(=O)/C(=C\c2ccccc2OCc2ccc(Cl)cc2Cl)SC1=S,u,n,n,n,u,27µM
COc1cc(=O)[nH]c(SC(C)C(=O)Nc2nc3c(s2)CCCC3)n1 (configuration not stated),n,n,n,n,n,n
COc1ccc2[nH]cc(/C=N/NS(=O)(=O)c3ccc(C)cc3)c2c1,u,n,n,n,n,n
CCCNC(=O)c1c2c(nc3ccccc13)C(=O)N(C1CCCCC1)C2,n,n,n,n,x,x
Cc1cc(C)c(S(=O)(=O)N2CCN(C(=O)N(C)C)CC2)c(C)c1,n,n,n,n,7.1µM,n
COc1ccc(C(=O)Nc2cc3c(oc2=O)CCCC3=O)cc1,n,n,n,n,n,n
CCc1cc(=O)oc2c(C)c(OCC(=O)NCCCn3ccnc3)ccc12,n,n,n,n,n,n
COc1cc(CNCCNC(=O)c2nonc2N)ccc1OCc1ccc(Cl)nc1,n,n,n,n,n,29.9µM
Cc1cc(=O)[nH]c(-n2ncc(C#N)c2N)n1,n,n,n,n,56.2µM,n
SMILES,VDR inh,mIDH1 inhibitor,TrxR1 substrate,TrxR1 inh,Sfp inh,PLK1 PBD inh
c1csc(CNc2nc(-c3ccoc3)nc3ccccc23)c1,22.4µM,x,x,x,u,x
CC[C@@H](C)[C@@H](CO[C@@H](Cc1ccccc1)C(=O)N[C@@H](CCS(C)(=O)=O)C(=O)OC(C)C)NC[C@@H](N)CS,10µM,x,x,x,n,x
COc1ccc(-c2nc(-c3ccccc3)c(Nc3c(C)cccc3C)o2)cc1,n,x,x,x,n,x
COc1cccc(Nc2ncnc3onc(-c4ccccc4OC)c23)c1,n,n,n,n,n,n
Fc1cccc(Cc2c(-c3ccco3)nc3c(Cl)cc(C(F)(F)F)cn23)c1,x,x,x,x,x,11.9µM
C/C=C\C=C\C(=O)N1CC2(CC(c3cccc(NC(=O)COc4ccc(Cl)cc4)c3)=NO2)C[C@H]1C(N)=O (some centres not stated),89µM,n,n,25µM,28µM,n
CSc1nc(-c2ccccc2)nc2c1COC(C)(C)C2,n,n,n,n,n,29.9µM
COc1cc(NC(=O)COc2c(C)cc(C)cc2[N+](=O)[O-])c(OC)cc1Cl,n,n,n,n,50µM,n
O=C(NCc1ccc(F)cc1Cl)c1cc(=O)[nH]c2ccc(S(=O)(=O)N3CCCCC3)cc12,n,n,n,n,x,x
COCCn1c(=O)c(-c2cc(F)cc(F)c2)nc2cnc(N3CCOCC3)nc21,n,x,x,x,n,x
CCOCCCNC(=O)N1CCN(S(=O)(=O)c2ccc3c(ccn3C)c2)CC1,n,n,n,n,x,x
Cc1[nH][nH]c(=O)c1[C@@H](c1ccccc1[N+](=O)[O-])C(C#N)C#N,u,n,n,n,n,24µM
CC#CCN1c2ccccc2[C@]23C[C@@H](C(=O)OC)N(C(=O)c4cccs4)C2=NC(C(=O)OC)=C(C(=O)OC)[C@H]13,x,x,x,x,n,x
Cn1c(N)c(C(=O)Nc2ccccc2)c(=O)[nH]c1=O,n,n,n,n,x,n
CCCCn1c(N)c(N(CC(C)C)C(=O)CSc2nn(-c3ccc(F)cc3)c(=S)s2)c(=O)[nH]c1=O,n,n,n,n,x,n
CCC(=O)N1c2ccc(S(=O)(=O)NCc3cccc(OC)c3)cc2CC1C (configuration not stated),n,n,n,n,x,x
CCc1ccc(NC(=O)CSc2nc(=O)n(Cc3ccco3)c3c2CCC3)cc1,n,n,n,n,x,x
CC1=NN(C(C#N)c2ccccc2)C(C)(C)C1 (configuration not stated),n,n,n,n,n,n
NS(=O)(=O)c1ccc(NC(=O)CSC2CCCCC2)cc1,u,n,n,n,n,30µM
CCN(CC)S(=O)(=O)c1cc(NC(=O)c2ccc(Br)s2)ccc1C,u,n,n,n,n,19µM
C#Cc1cccc(Nc2ncnc3cc(OC)c(OC)cc23)c1,n,x,x,x,n,x
CCCCC[C@H](O)/C=C/[C@H]1C(=O)C[C@H](O)[C@@H]1C/C=C\CCCC(=O)O,n,x,x,x,n,x
O=C(c1cncc(Br)c1)N1CCN(S(=O)(=O)c2ccccc2)CC1,n,n,n,n,n,n

# Source: PubChem
